Experimental data taken from article PMC9838217, “Structure of SALL4 zinc finger domain reveals link between AT-rich DNA binding and Okihiro syndrome”.
Changes are numbered by the printed parent chain.

Experiments:
Test in all cases: HT-SELEX; high values mean tight binding
Conditions in all cases: protein: recombinant; vector His6-GST; dsDNA, one strand shown
SALL4 ZFC4 WT (HT-SELEX) = molecular target: T1, SALL4 ZFC4 WT (HT-SELEX) (Mus musculus, UniProt Q8BX22 870-940)
T1 sequence: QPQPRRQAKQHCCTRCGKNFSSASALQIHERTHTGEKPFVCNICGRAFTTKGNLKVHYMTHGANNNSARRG
How it was run: (§1)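 Binding signal is expressed as fold change in each canonical k-mer's read fraction over the initial random library. To obtain it, 1 µg of purified recombinant mouse SALL4 zinc finger cluster 4 (residues 870–940) was incubated for 10 min at room temperature with library DNA (1.5 µg first cycle, 200 ng later cycles) in 100 µl of 10 mM Tris–HCl pH 7.5, 50 mM NaCl, poly(dI-dC) and DTT. Ni2+ bead-captured complexes went through washing, PCR amplification and reselection for up to 6 cycles, in triplicate, before MiSeq sequencing and scanning for 6-mers.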

[1] = molecular target: T2, SALL4 ZFC4 R900W (HT-SELEX) (Mus musculus, UniProt Q8BX22 870-940, R900W)
T2 sequence: T1 sequence with R31W
How it was run: as §1

[2] = molecular target: T3, SALL4 ZFC4 G921D (HT-SELEX) (Mus musculus, UniProt Q8BX22 870-940, G921D)
T3 sequence: T1 sequence with G52D
How it was run: as §1

Sequence	binding signal (SALL4 ZFC4 WT (HT-SELEX))	binding signal [1]	binding signal [2]
AACGAT	1.21 ± 0.0566 fold-change vs cycle 0	1.27 ± 0.0691 fold-change vs cycle 0	1.23 ± 0.0814 fold-change vs cycle 0
GACGAA	0.609 ± 0.00641 fold-change vs cycle 0	0.72 ± 0.0219 fold-change vs cycle 0	0.7905 ± 0.00753 fold-change vs cycle 0
AGAACC	0.8 ± 0.0457 fold-change vs cycle 0	0.93 ± 0.0272 fold-change vs cycle 0	0.981 ± 0.014 fold-change vs cycle 0
CACTCG	0.397 ± 0.0122 fold-change vs cycle 0	0.459 ± 0.00566 fold-change vs cycle 0	0.562 ± 0.0414 fold-change vs cycle 0
ATAGCG	0.516 ± 0.00601 fold-change vs cycle 0	0.55 ± 0.0156 fold-change vs cycle 0	0.681 ± 0.0378 fold-change vs cycle 0
AATCAT	2.57 ± 0.14 fold-change vs cycle 0	2.12 ± 0.0633 fold-change vs cycle 0	1.93 ± 0.164 fold-change vs cycle 0
ATACAG	1.33 ± 0.0931 fold-change vs cycle 0	1.41 ± 0.0818 fold-change vs cycle 0	1.36 ± 0.0886 fold-change vs cycle 0
CCTTAA	1.32 ± 0.0558 fold-change vs cycle 0	1.49 ± 0.018 fold-change vs cycle 0	1.37 ± 0.0901 fold-change vs cycle 0
GCTCAC	0.361 ± 0.0205 fold-change vs cycle 0	0.415 ± 0.0136 fold-change vs cycle 0	0.554 ± 0.021 fold-change vs cycle 0
GAGATC	0.836 ± 0.059 fold-change vs cycle 0	0.953 ± 0.0609 fold-change vs cycle 0	1.06 ± 0.0528 fold-change vs cycle 0
TCACAA	1.2 ± 0.0727 fold-change vs cycle 0	1.32 ± 0.0623 fold-change vs cycle 0	1.29 ± 0.11 fold-change vs cycle 0
ATTCAA	1.94 ± 0.125 fold-change vs cycle 0	1.97 ± 0.115 fold-change vs cycle 0	1.79 ± 0.158 fold-change vs cycle 0
TACACA	1.21 ± 0.07 fold-change vs cycle 0	1.3 ± 0.0721 fold-change vs cycle 0	1.29 ± 0.0617 fold-change vs cycle 0
CTTAGA	1.28 ± 0.0284 fold-change vs cycle 0	1.45 ± 0.0641 fold-change vs cycle 0	1.36 ± 0.0933 fold-change vs cycle 0
ATACAT	2.32 ± 0.0956 fold-change vs cycle 0	2.02 ± 0.0564 fold-change vs cycle 0	1.83 ± 0.109 fold-change vs cycle 0
AAAGAC	1.11 ± 0.0498 fold-change vs cycle 0	1.29 ± 0.0526 fold-change vs cycle 0	1.26 ± 0.0352 fold-change vs cycle 0
CCCTTC	0.486 ± 0.0255 fold-change vs cycle 0	0.614 ± 0.0191 fold-change vs cycle 0	0.653 ± 0.0312 fold-change vs cycle 0
GTTAAC	1.39 ± 0.126 fold-change vs cycle 0	1.53 ± 0.0957 fold-change vs cycle 0	1.38 ± 0.101 fold-change vs cycle 0
CCATCA	0.823 ± 0.0184 fold-change vs cycle 0	0.957 ± 0.0265 fold-change vs cycle 0	0.949 ± 0.0116 fold-change vs cycle 0
CATAAA	2.36 ± 0.2 fold-change vs cycle 0	1.79 ± 0.0666 fold-change vs cycle 0	1.6 ± 0.121 fold-change vs cycle 0

Sequence	binding signal (SALL4 ZFC4 WT (HT-SELEX))	binding signal [1]	binding signal [2]
ACCGAT	0.687 ± 0.0287 fold-change vs cycle 0	0.745 ± 0.0142 fold-change vs cycle 0	0.862 ± 0.0275 fold-change vs cycle 0
AGCGTA	0.55 ± 0.0304 fold-change vs cycle 0	0.623 ± 0.0245 fold-change vs cycle 0	0.723 ± 0.0232 fold-change vs cycle 0
ACCCTC	0.489 ± 0.00987 fold-change vs cycle 0	0.562 ± 0.0409 fold-change vs cycle 0	0.66 ± 0.0504 fold-change vs cycle 0
GAGACC	0.414 ± 0.0124 fold-change vs cycle 0	0.5424 ± 0.00269 fold-change vs cycle 0	0.643 ± 0.0507 fold-change vs cycle 0
AGCTAG	0.723 ± 0.0356 fold-change vs cycle 0	0.815 ± 0.0265 fold-change vs cycle 0	0.874 ± 0.021 fold-change vs cycle 0
GAATAC	1.29 ± 0.026 fold-change vs cycle 0	1.41 ± 0.0467 fold-change vs cycle 0	1.34 ± 0.07 fold-change vs cycle 0
TATATA	5.68 ± 0.781 fold-change vs cycle 0	2.55 ± 0.233 fold-change vs cycle 0	2.17 ± 0.291 fold-change vs cycle 0
ATGTTA	2.16 ± 0.126 fold-change vs cycle 0	2.08 ± 0.106 fold-change vs cycle 0	1.83 ± 0.212 fold-change vs cycle 0
AGTTCC	0.848 ± 0.0309 fold-change vs cycle 0	0.972 ± 0.0535 fold-change vs cycle 0	0.98 ± 0.0319 fold-change vs cycle 0
TAGGCA	0.578 ± 0.0216 fold-change vs cycle 0	0.648 ± 0.0255 fold-change vs cycle 0	0.751 ± 0.038 fold-change vs cycle 0
ATTCGC	0.463 ± 0.033 fold-change vs cycle 0	0.495 ± 0.0145 fold-change vs cycle 0	0.637 ± 0.0822 fold-change vs cycle 0
GGAGCA	0.352 ± 0.0189 fold-change vs cycle 0	0.423 ± 0.00792 fold-change vs cycle 0	0.543 ± 0.05 fold-change vs cycle 0
CTGACA	0.738 ± 0.0153 fold-change vs cycle 0	0.843 ± 0.0362 fold-change vs cycle 0	0.914 ± 0.0368 fold-change vs cycle 0
AACCTG	0.802 ± 0.0637 fold-change vs cycle 0	0.917 ± 0.053 fold-change vs cycle 0	0.952 ± 0.0288 fold-change vs cycle 0
CAGCTA	0.637 ± 0.0596 fold-change vs cycle 0	0.727 ± 0.0267 fold-change vs cycle 0	0.82 ± 0.0545 fold-change vs cycle 0
ACAACT	1.25 ± 0.0434 fold-change vs cycle 0	1.37 ± 0.0317 fold-change vs cycle 0	1.38 ± 0.0748 fold-change vs cycle 0
GAGTCC	0.481 ± 0.0188 fold-change vs cycle 0	0.549 ± 0.0274 fold-change vs cycle 0	0.669 ± 0.013 fold-change vs cycle 0
GTCCCA	0.392 ± 0.0166 fold-change vs cycle 0	0.464 ± 0.0186 fold-change vs cycle 0	0.563 ± 0.0717 fold-change vs cycle 0
GATAGA	1.32 ± 0.045 fold-change vs cycle 0	1.46 ± 0.0749 fold-change vs cycle 0	1.38 ± 0.128 fold-change vs cycle 0
AACGTG	0.697 ± 0.0529 fold-change vs cycle 0	0.827 ± 0.0416 fold-change vs cycle 0	0.87 ± 0.0436 fold-change vs cycle 0

Sequence	binding signal (SALL4 ZFC4 WT (HT-SELEX))	binding signal [1]	binding signal [2]
TACCAA	1.27 ± 0.0357 fold-change vs cycle 0	1.33 ± 0.0163 fold-change vs cycle 0	1.32 ± 0.055 fold-change vs cycle 0
GCAGTA	0.609 ± 0.0122 fold-change vs cycle 0	0.693 ± 0.0275 fold-change vs cycle 0	0.766 ± 0.032 fold-change vs cycle 0
AGTTGA	1.26 ± 0.0298 fold-change vs cycle 0	1.43 ± 0.0288 fold-change vs cycle 0	1.37 ± 0.0654 fold-change vs cycle 0
CCCACA	0.389 ± 0.0158 fold-change vs cycle 0	0.42 ± 0.0162 fold-change vs cycle 0	0.523 ± 0.0663 fold-change vs cycle 0
GTCAAA	0.9908 ± 0.00315 fold-change vs cycle 0	1.12 ± 0.0182 fold-change vs cycle 0	1.13 ± 0.0122 fold-change vs cycle 0
ATTTAC	1.95 ± 0.0871 fold-change vs cycle 0	1.9 ± 0.0674 fold-change vs cycle 0	1.69 ± 0.111 fold-change vs cycle 0
GATATA	2.54 ± 0.207 fold-change vs cycle 0	1.98 ± 0.124 fold-change vs cycle 0	1.77 ± 0.173 fold-change vs cycle 0
ACAAGC	0.616 ± 0.0453 fold-change vs cycle 0	0.707 ± 0.0111 fold-change vs cycle 0	0.798 ± 0.0212 fold-change vs cycle 0
TCAGGA	0.887 ± 0.0551 fold-change vs cycle 0	1.02 ± 0.0319 fold-change vs cycle 0	1.03 ± 0.0207 fold-change vs cycle 0
AATCCC	0.882 ± 0.0212 fold-change vs cycle 0	0.932 ± 0.0228 fold-change vs cycle 0	0.963 ± 0.0176 fold-change vs cycle 0
CTTTCC	0.771 ± 0.025 fold-change vs cycle 0	0.935 ± 0.0213 fold-change vs cycle 0	0.967 ± 0.0233 fold-change vs cycle 0
CACCTA	0.824 ± 0.0556 fold-change vs cycle 0	0.915 ± 0.0444 fold-change vs cycle 0	0.976 ± 0.0474 fold-change vs cycle 0
AACGAG	0.782 ± 0.0393 fold-change vs cycle 0	0.894 ± 0.0693 fold-change vs cycle 0	0.934 ± 0.0683 fold-change vs cycle 0
CCTCAG	0.494 ± 0.0292 fold-change vs cycle 0	0.591 ± 0.0293 fold-change vs cycle 0	0.666 ± 0.0425 fold-change vs cycle 0
TAAGCA	1.282 ± 0.00819 fold-change vs cycle 0	1.3 ± 0.0615 fold-change vs cycle 0	1.26 ± 0.0364 fold-change vs cycle 0
CCTGTA	0.809 ± 0.0421 fold-change vs cycle 0	0.915 ± 0.0586 fold-change vs cycle 0	0.974 ± 0.0591 fold-change vs cycle 0
ACGGTG	0.355 ± 0.0186 fold-change vs cycle 0	0.414 ± 0.0142 fold-change vs cycle 0	0.528 ± 0.0554 fold-change vs cycle 0
ACCTAG	0.875 ± 0.0697 fold-change vs cycle 0	0.986 ± 0.0422 fold-change vs cycle 0	1.04 ± 0.0407 fold-change vs cycle 0
ATAGAG	1.4 ± 0.0362 fold-change vs cycle 0	1.43 ± 0.0403 fold-change vs cycle 0	1.38 ± 0.0574 fold-change vs cycle 0
AACGCA	0.504 ± 0.0712 fold-change vs cycle 0	0.544 ± 0.00766 fold-change vs cycle 0	0.669 ± 0.0225 fold-change vs cycle 0
